Reference: PubChem BioAssay AID463190 (Sanford-Burnham Center for Chemical Genomics, 2010)
About 7,300 (2.2%) of roughly 330,000 compounds were called active.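 Rule for the calls: active = inhibition of at least 40%; inactive = the rest.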 What follows is part of a selection rich in actives, with near analogues and random picks from the rest.

Assay: growth inhibition of tim10-1 ts yeast – luminescence, uHTS, primary screen (AID 463190);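 note: mutant grown at 25 °C; 0% = DMSO wells with yeast and 100% = wells holding no yeast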
Details: S. cerevisiae tim10-1 ts strain growth, BacTiter-Glo, 24 h; at 20 µM; hits give high values

inhibition, inactive:
CCOC(=O)c1cc(C(C)C)sc1NC(=O)COC(=O)c1nccnc1N 9.86%
Cc1nc(Cl)c2oc3ccccc3c2n1 0.846%
CC[C@H](C)C(=O)N[C@H]1CCCN1C(=O)/C=C/c1ccccc1 -0.774%
CN(c1ccc(OCC(=O)O)cc1)S(=O)(=O)c1ccc2ccccc2c1 11.1%
COCCn1nnnc1CN1CCC(NC(=O)Nc2cccc(OC)c2)CC1 -0.459%
Cc1cccnc1NC(=O)c1cccc(S(=O)(=O)N2CCN(c3ccc(F)cc3)CC2)c1 23.8%
O=C(COC(=O)CN1C(=O)C2CCCCC2C1=O)Nc1ccc(F)c(F)c1F (stereo unspecified) 8.83%
Cc1onc(-c2ccccc2)c1C(=O)NNC(=S)NC(=O)c1ccc(F)cc1 29.6%
CCOC(=O)c1sc(N)c(C#N)c1COC(=O)C1=COCCO1 9.07%
COc1ccc(NC(=O)CN(C)C(=O)c2n[nH]c3ccccc23)cc1 9.05%
COC(=O)NC1(C(F)(F)F)NC(=O)N(C2CCCCC2)C1=O (stereo unspecified) -0.477%
COc1ccc(C(=O)C2CCCN(C(=O)c3cc4nc(C)cc(C)n4n3)C2)cc1F (stereo unspecified) 26.4%
COc1ccc(CCNc2nc3ccc(C)cc3n3cnnc23)cc1OC 2.87%
O=C1C=C(c2cc(C(F)(F)F)cc(C(F)(F)F)c2)C[C@@H](c2ccc3c(c2)OCO3)C1 -2.52%
C=CCNC(=S)NNC(=O)COc1c(Cl)cc(Cl)cc1Cl 37.3%
CN(C)c1ccc(C(CNC(=O)c2ccc(F)cc2)c2c[nH]c3ccccc23)cc1 (stereo unspecified) 37.2%
CN1C(=O)C2(OCCCO2)c2cc(Cl)ccc21 -14.9%
CCOC(=O)Cc1csc(SCc2cc(=O)oc3cc(O)ccc23)n1 12.7%
O=C(CCNS(=O)(=O)c1ccc(Br)cc1)NCC1CCCO1 (stereo unspecified) 1.09%
Cc1cc(C(=O)Nc2c(C)nn(Cc3ccccc3)c2C)on1 1.72%
Oc1[nH]c2ccc(Br)cc2c1N=Nc1nn[nH]n1 16.7%
CCOC(=O)C1CCN(C(=O)COc2cccc3ccccc23)CC1 6.37%
CC(=O)Nc1ccc(S(=O)(=O)N2CCC(C(=O)NC3CC3)CC2)cc1 5.84%
CCCn1nc(C(=O)NNC(=O)CCOc2ccccc2OCC)c2ccccc2c1=O 17.6%
Cc1[nH]c2ccccc2c1/C=C(/C#N)C(=O)NC(C)C 20.4%
Cc1ccc2nc(N3CCN(C(=O)c4ccco4)CC3)sc2c1 6.64%
CCOC(=O)C1=C(C)NC(=O)N(C(C)=O)C1c1ccc(Cl)cc1 (stereo unspecified) 26.5%
O=C(Oc1ccc([N+](=O)[O-])cc1)c1ccc(Cl)c(S(=O)(=O)N2CCCCC2)c1 38.7%
O=C(Cn1nc(Cc2cccnc2)c2ccccc2c1=O)NCC1COc2ccccc2O1 (stereo unspecified) 14.3%
Cc1cccc(NC(=O)c2cc([N+](=O)[O-])ccc2N2CCN(C)CC2)c1 10%
Cc1ccc(CNC(=O)CCC(=O)N2CC(C)Sc3ccccc32)cc1 (stereo unspecified) 28.3%
Cc1ccc(CC(=O)Nc2ccc(S(=O)(=O)N3CCOCC3)cc2)cc1C 19%
Cc1ccc2[nH]c(C)c(CCNC(=O)NC3CCCCC3)c2c1 11.4%
Cc1ccc(-c2csc(NC3OC(=O)c4ccccc43)n2)cc1 (stereo unspecified) 5.08%
C=C(C)Cn1c(C)cc(C)c(S(=O)(=O)c2ccccc2C)c1=O 27.4%
c1ccc2c(NCC3CCCO3)nc(-c3ccncc3)nc2c1 (stereo unspecified) 33.4%
O=C1c2cccnc2C(Nc2ccc(S(=O)(=O)N3CCCCCC3)cc2)N1Cc1ccccc1 (stereo unspecified) 34.2%
COc1ccc(OC)c(S(=O)(=O)n2c([N+](=O)[O-])cnc2C)c1 13.3%
Cc1ccc(C(=O)C(C)OC(=O)Cc2n[nH]c(=O)c3ccccc23)cc1C (stereo unspecified) -2.29%
C/C(Cn1nnc2ccccc21)=N\OC(=O)c1cc(F)c(F)cc1Cl 37.4%
Cc1nc(NC(=O)c2cccc(Cl)c2)sc1-c1csc(Nc2cccc(Cl)c2)n1 -8.28%
Cc1ccc(S(=O)(=O)NCCC(=O)NCc2ccc(Cl)cc2)cc1C 8.85%
Cc1cc(C)cc(NC(=O)C2CCCN(S(=O)(=O)c3ccc4[nH]c(=O)ccc4c3)C2)c1 (stereo unspecified) -13.6%
COc1ccccc1C(=O)NCCn1cc(SCC(=O)NCc2ccco2)c2ccccc21 29.1%
COc1ccc(NC(=O)C(CC(C)C)NC(=O)C2CCC(C)CC2)cc1 (stereo unspecified) 23.1%
O=C(Nc1ccccc1)/C(=C\c1ccco1)NC(=O)c1ccco1 23.3%
O=C(O)c1cccnc1NC1CCCC1 -10.6%
CCN(CC)C(=O)CSc1nnc(C2CCCCC2)o1 2.18%
Cc1cccc(-n2ncc(Cl)c(Cl)c2=O)c1 -25.8%
Cc1cccc(N=Nc2c(C)[nH]n(-c3ccccc3)c2=O)c1 20.1%
CC(=O)Oc1cccc(C(=O)Nc2ccccc2NC(=O)c2cccc(OC(C)=O)c2)c1 -9.31%
Cc1ccc(NC(=S)N/N=C2/CCCc3c(C)cc(C)cc32)cc1 9.99%
O=C(c1cn2ccccc2n1)N1CCc2c([nH]c3ccccc23)C1c1ccccn1 (stereo unspecified) 22.4%
Cc1ccc2nc(NCCCNC(=O)c3cnccn3)c(C#N)cc2c1 8.4%
NS(=O)(=O)c1ccc(NC(=S)NC(=O)c2cccc(Br)c2)cc1 23.9%
CCc1nn(CCCC(=O)NCc2ccc(C)cc2)c(=O)c2cc3occc3n12 31.1%
COCCCNS(=O)(=O)c1cccc(S(=O)(=O)c2cccc(S(=O)(=O)NCCCOC)c2)c1 2.99%
COc1ccc(Cn2c(=O)cc(C)[nH]c2=S)cc1 -11.8%
CCCC(C)C(=O)NCc1ccncc1 (stereo unspecified) 27.9%
CCc1nc(C)cn1S(=O)(=O)c1cc(OC)c(C)cc1C 14.4%
O=C(CCCN1C(=O)CCC1=O)Nc1ccc(Cl)c(C(F)(F)F)c1 -0.021%
O=C(CCl)Nc1cccc(CP(=O)(c2ccccc2)c2ccccc2)c1 9.52%
CCOC(=O)c1cccc(NC(=O)CCOc2ccccc2)c1 12.6%
COc1ccc(C2(CNC(=O)C(c3ccccc3)c3ccccc3)CCOCC2)cc1OC 15.2%
COc1ccc(Cl)cc1NC(=O)[C@@H]1CCCN1C(=O)c1cccs1 33.9%
CN(C)CCCN(Cc1cc2cc3c(cc2[nH]c1=O)OCCO3)C(=O)NC1CCCCC1 7.7%
COc1ccc(OC)c(/C(C)=N\NC(=O)c2cc3cc(Cl)ccc3n2C)c1 14.6%
Cc1ccc2c(c1)N(CCCC(=O)NCc1cccnc1)C(=O)CO2 -19.6%
O=C1C(=O)N(CCN2CCOCC2)C(c2ccccn2)/C1=C(/O)c1ccc(Cl)cc1 (stereo unspecified) 13.6%
CSc1ccc(CN2C(=O)NC3(CCCCCC3)C2=O)cc1 23.7%
O=C(NC(Cc1ccc(O)cc1)C(=O)O)/C(=C/c1ccccc1)NC(=O)c1ccccc1 (stereo unspecified) -12.7%
Cc1nn(-c2ccccc2)c2sc(C(=O)N(Cc3ccco3)C(C)C(=O)NC(C)(C)C)cc12 (stereo unspecified) 14.2%
NS(=O)(=O)c1ccc(CCNC(=O)c2ccc([N+](=O)[O-])cc2[N+](=O)[O-])cc1 2.98%
Nc1c(N(CCO)C(=O)C2CCCCC2)c(=O)[nH]c(=O)n1Cc1ccccc1 15.1%
CC(C)(C)OC(=O)C1=C(CO)CS[C@@H]2[C@H](NC(=O)Cc3ccccc3)C(=O)N12 9.18%
CC(C)(C)OC(=O)C[C@@H]1C/C=C\C[C@@H](CC(=O)N[C@H](CO)Cc2ccccc2)C(=O)NCCOC1=O -5.51%
CCn1nccc1C(=O)Nc1ccc(S(=O)(=O)NC23CC4CC(CC(C4)C2)C3)cc1 26.7%
CCOc1ccc(NC(=O)CN(C)C(=O)c2c(C)noc2C)cc1OCC -5.08%

inhibition, active:
N#Cc1ccc(CSc2nnc(-c3ccccn3)n2-c2ccc(Cl)cc2)cc1 40%
Cc1ccccc1CC1(CO)CCCN(C(=O)c2cc(-c3ccccc3)no2)C1 (stereo unspecified) 42.6%
N#CC1(C#N)C(C(=O)C23CC4CC(CC(C4)C2)C3)C12CCOCC2 (stereo unspecified) 47.6%
Cc1nnnn1/C(=C\c1ccccc1)C(=O)OCC(=O)N1CC2(C)CC1CC(C)(C)C2 (stereo unspecified) 56.1%
Cc1nc(-c2ccc(Cl)cc2)sc1C(=O)CBr 50.9%
Cc1ccoc1C(=O)Nc1cccc(Oc2ccccc2)c1 49.3%
O=[N+]([O-])c1ccc2c(c1)Nc1nc3ccccc3nc1N2 60.5%
CSc1nnc2ccc(-c3ccc(C)cc3)nn12 45.7%
Fc1cccc(Cl)c1CSc1ccc(-c2ccco2)nn1 45.4%
COc1ccc(NC(C)=O)cc1NC(=O)CN1CCN(C2c3ccccc3-c3ccccc32)CC1 41.6%
Cn1c(-c2sccc2OCc2cccc(C(F)(F)F)c2)n[nH]c1=S 43.5%
COC(=O)c1ccc(NC(=O)c2ccccc2NS(=O)(=O)c2ccccc2)cc1 40.3%
Cc1ccc(-c2ccc(/C=C(\C#N)C(N)=S)o2)c([N+](=O)[O-])c1 57.3%
O=C(c1ccc(CSc2ccccc2)cc1)N1CCCCCC1 42.3%
COc1ccccc1C1C(C#N)=C(N)Oc2c1c(-c1ccccc1)nn2-c1ccccc1 (stereo unspecified) 40.7%
Fc1ccc(N2CCN(Cc3cnc(Oc4ccc(Br)cc4)s3)CC2)cc1 42.4%
c1ccc(-c2nc(NCc3ccco3)c3ccccc3n2)cc1 51.3%
Cc1ccc(C(=O)CCC(=O)N(C)CC(=O)Nc2c(Cl)cccc2Cl)cc1 97.9%
